An excerpt weighted towards active compounds, which were near 3.4% of everything screened.
FBW7 act = activators of human E3 ligase FBW7; Q969H0; actives 0.13% (n = 650,000); AlphaScreen FBW7–phospho-cyclin E peptide binding, activator screen; normalized activity (activation), % at 26.1 µM; AID 1259310; in the data active means normalized activity above about 1.9%;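 further: purified mutant Fbw7 with reduced substrate affinity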
MITF primary = blocks human microphthalmia-associated transcription factor; O75030; AlphaScreen MITF homodimerization, bead proximity signal; inhibition, % at 2.6 µM; actives 0.91% (n = 650,000); AID 1259374; in the data active means inhibition above about 50%;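 further: 0% = vehicle wells with protein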
Target sequence (O75030 whole entry, looked up): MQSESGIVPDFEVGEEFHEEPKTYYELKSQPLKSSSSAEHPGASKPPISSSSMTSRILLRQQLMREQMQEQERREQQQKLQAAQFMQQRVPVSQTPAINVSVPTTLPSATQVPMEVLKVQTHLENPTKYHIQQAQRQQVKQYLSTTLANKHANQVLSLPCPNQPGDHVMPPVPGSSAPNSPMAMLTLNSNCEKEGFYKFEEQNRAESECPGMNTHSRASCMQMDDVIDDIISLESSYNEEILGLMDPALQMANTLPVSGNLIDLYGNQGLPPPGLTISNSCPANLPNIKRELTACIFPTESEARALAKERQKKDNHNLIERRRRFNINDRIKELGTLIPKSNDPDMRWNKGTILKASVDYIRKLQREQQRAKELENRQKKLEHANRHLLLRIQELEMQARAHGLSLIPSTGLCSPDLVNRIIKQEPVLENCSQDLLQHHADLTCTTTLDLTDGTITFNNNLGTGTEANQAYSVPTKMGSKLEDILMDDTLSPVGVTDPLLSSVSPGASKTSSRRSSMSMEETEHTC
TEAD-YAP block = TEAD-YAP interaction inhibition. HEK-TIYL cells, TEAD-Gal4/YAP UAS-luciferase luminescence. inhibition, % at 9.12 µM. actives 1.4% (n = 640,000); in the data active means inhibition above about 32%;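 further: 0% = median of test compound wells and 100% = reference inhibitor wells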
GPR151 activ = activators of human GPR151; Q8TDV0; PathHunter beta-arrestin GPR151 cells, luminescence; activation, % at 11.2 µM; actives 1% (n = 650,000); AID 1508602; in the data active means activation above about 4.9%;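 further: 0% = median of compound wells and 100% = cells with positive control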
An asterisk follows results filed as active.

SMILES	FBW7 act	MITF primary	TEAD-YAP block	GPR151 activ
CCS(=O)(=O)N1CCN=C1SCc1cccc([N+](=O)[O-])c1	0.0	34.4	5.6	0.4
O=C(c1cc(-c2ccc(O)cc2)on1)N1CCCCCC1	0.0	6.5	49.8*	-1.0
Nc1nc(Nc2ccccc2)nc2c1ncn2-c1ccsc1	0.0	13.3	37.2*	-1.5
CCCN1C(=O)COc2ccc(-c3csc(NC(=O)C(CC)CC)n3)cc21	0.1	2.7	31.9*	-0.3
CCn1c(-c2ccc(Cl)cc2)csc1=Nc1cc(OC)c(Cl)cc1OC	-0.4	5.7	34.8*	1.9
COc1ccccc1N=c1scc(-c2ccc3c(c2)NC(=O)CO3)n1CC1CCCO1 (stereo not drawn)	0.5	25.7	0.6	4.1
CCOC(=O)C1=C(C)NC2=C(C(=O)CC(C)(C)C2)C1c1cc(I)sc1SC (stereo not drawn)	-0.1	5.3	4.3	3.4
c1ccc2[nH]c(CNc3nc(N4CCC(N5CCOCC5)CC4)nc4c3ncn4-c3ccsc3)nc2c1	-0.1	4.0	54.1*	-0.2
OCCCNc1ccc2ncc(-c3cccc(F)c3)n2n1	0.2	18.0	8.6	0.2
CCOc1ccc(C2C(C(=O)OC)=CN(C)C=C2C(=O)OC)cc1Cl	0.9	-10.8	-13.2	-2.2
CCCC(=O)NC(c1ccc(OC)c(OC)c1)c1ccc2cccnc2c1O (stereo not drawn)	-1.6	45.4	87.5*	0.1
CCOc1ccc2c(c1)/C(=C1/SC(C(C)=O)=C(c3ccccc3)S1)C(=S)C(C)(C)N2	0.0	7.4	4.0	-0.6
CC[n+]1c(/C=C2\Sc3ccccc3N2C)ccc2ccc(C)cc21	-0.3	0.7	77.2*	0.3
Cc1ccnc(NC(=O)c2cc3ccccc3o2)c1	0.5	3.5	55.8*	-8.3
Cn1c(Cl)cnc1COC(=O)c1ccc(OCc2ccccc2)cc1	0.1	-0.6	6.4	-3.2
CC(C)NC(=O)C1CCCN(S(=O)(=O)c2cccs2)C1 (stereo not drawn)	0.1	-6.8	1.8	-0.4
Brc1cnc(NC2CCN(Cc3ccccc3)CC2)nc1	-0.1	-2.0	44.4*	-0.6
c1ccc(-n2cnc3c(NCCN4CCOCC4)nc(Nc4ccccn4)nc32)cc1	0.2	-6.4	35.1*	0.5
CCN(CC)C(=O)C1CCCN(c2nc(NCc3nc4ccccc4[nH]3)c3ncn(-c4ccccc4)c3n2)C1 (stereo not drawn)	-0.1	6.7	72.5*	-0.2
c1ccc2cc(-c3cnn4c(NC5CCCNC5)ccnc34)ccc2c1 (stereo not drawn)	-0.2	0.4	65.1*	-0.3
CCN(CC)S(=O)(=O)c1ccc(S(=O)(=O)NC(C(=O)OC)C(C)C)cc1 (stereo not drawn)	-0.1	2.0	4.9	2.8
Cc1cc(C)c2[nH]c(O)c(N=NC(N)=O)c2c1	0.1	-2.9	-10.4	-0.5
COc1ccc(CCNC(=O)CSCc2nc(-c3sccc3C)oc2C)cc1OC	0.0	12.8	-1.1	0.0
CCCCC(=O)NC(c1ccc(N(C)C)cc1)c1ccc2cccnc2c1O (stereo not drawn)	-2.0	21.8	75.1*	-0.8
O=C(Nc1ccccn1)c1cc2ccccc2o1	-0.2	10.8	70.5*	-9.6
SMILES	FBW7 act	MITF primary	TEAD-YAP block	GPR151 activ
COc1cc(C(=O)Nc2cccc(C(=O)Nc3cccc4ccccc34)c2)cc(OC)c1OC	0.8	-7.5	64.0*	2.2
CC(C)N(Cc1nc(-c2ccccc2)no1)C(=O)c1ccccc1F	0.6	13.4	11.5	-0.9
COc1ccc(C(=O)NCc2ccccc2)cc1I	0.1	-3.0	-5.8	-0.5
C/C(=C\c1ccco1)CN1CCc2nnc(CNC(=O)CCc3cccnc3)n2CC1	0.1	17.8	-1.0	-1.9
CC1=CC(C)(C)N(S(=O)(=O)c2ccc(C)cc2)c2c(C)cc(C)cc21	0.2	-8.7	36.1*	0.1
c1ccc(-c2cc(NCc3ccncc3)nc(-c3ccccn3)n2)cc1	-0.5	18.6	37.2*	0.1
COc1ccc(C(=O)[C@@H]2[C@@H](c3cccnc3)C(C#N)(C#N)[C@H]3C=Cc4ccccc4N23)cc1	0.3	12.1	58.4*	2.5
COc1ccc(CN2CCN(C/C=C/c3ccccc3)CC2)c(O)c1	0.5	18.7	11.5	-0.5
O=C(c1cc(-c2ccc(O)cc2)on1)N1CCCCC1	0.1	4.2	45.0*	-0.6
COCCNC(=O)c1ccc2cncc(-c3ccsc3)c2n1	0.0	14.1	78.0*	-0.1
O=C(Nc1cccc(OC(=O)c2cccc(S(=O)(=O)N3CCOCC3)c2)c1)c1ccc(Br)cc1	0.0	5.6	34.7*	1.0
Cc1sc(NC(=O)CSCC(=O)N2CCOCC2)nc1-c1ccccc1	-0.1	7.8	2.6	1.8
COc1cccc(NC(=O)CN2CCC(Nc3nc4c(c(=O)[nH]3)CCCC4)CC2)c1	0.3	5.0	1.6	1.0
O=S(=O)(Nc1ccc2c(c1)N(S(=O)(=O)c1ccc(F)cc1)CCC2)c1cccc(F)c1	0.5	15.7	6.4	-0.6
Clc1ccc(CNc2ncnc3ccccc23)cc1	-0.1	1.5	56.5*	4.7
C/C(=N\Nc1nc2ccccc2s1)c1ccc(F)cc1	-0.1	1.5	33.8*	1.2
Cc1[nH]c2c(C)cccc2c(=O)c1CN1CCOCC1	-0.1	11.0	2.5	0.0
CCOC(=O)c1[nH]c(C)c(C(=O)Nc2ccccc2SC)c1C	-0.2	-3.2	51.7*	0.9
O=C(NCCc1ccccc1)c1ccccc1Br	0.0	5.2	33.7*	-1.1
COc1ccc(C2CC(=O)C3=C(C2)NC(C)=C(C(=O)OC2CCCC2)C3c2ccccc2F)cc1OC (stereo not drawn)	0.0	-15.6	47.9*	-0.6
COc1cccc(C2C=C(c3cccc(Br)c3)Nc3nnnn32)c1 (stereo not drawn)	-0.1	7.0	49.0*	-1.2
Cc1ccc(-n2c(C)nn(C(C)C(=O)O)c2=O)cc1 (stereo not drawn)	0.0	3.1	10.0	0.1
O=c1[nH]c2ccccc2nc1/C=C(\O)C(F)F	-0.1	14.4	4.3	-0.1
COc1c(C)cc(C(=O)C2CCCN(S(=O)(=O)c3ccsc3)C2)cc1C (stereo not drawn)	0.0	3.0	44.3*	1.5
COc1cc([N+](=O)[O-])ccc1N/C=C/C(=O)c1ccccc1	0.0	-5.1	71.3*	-4.7
SMILES	FBW7 act	MITF primary	TEAD-YAP block	GPR151 activ
COC(=O)c1ccc(NC(=O)CN(c2ccc(F)cc2)S(C)(=O)=O)cc1	1.1	0.7	-11.2	-1.1
O=C(NCCc1ccco1)C1CC(Cc2cccc(F)c2)=NO1 (stereo not drawn)	0.6	28.1	-18.8	1.2
CCN1C(=O)CC(Sc2ccccc2N)C1=O (stereo not drawn)	-0.1	-3.0	14.9	2.7
COc1cc(-c2cn[nH]c2)cc2c(=O)[nH]c(Cc3cccc(NC(=O)C(C)C)c3)nc12	0.9	10.4	-5.3	0.1
Cc1ccccc1C1(CC(=O)N2CCCCC2)CC(=O)N(C2CCCC2)C1=O (stereo not drawn)	1.2	12.5	-75.3	0.0
CCC(C)(C)c1ccc(OCCOCC[n+]2ccccc2)c(C(C)(C)CC)c1	0.2	1.5	77.2*	3.3
CC(C)n1cnc2c(NCc3nc4ccccc4[nH]3)nc(Nc3cnccn3)nc21	-0.1	4.2	77.6*	0.4
